This is an account of results in publication PMC5700166.

Test in all cases: protein-binding microarray (PBM); PBM: ~300 nM protein, 6 mM HEPES pH 7.8, 80 mM KCl, 0.5 mM EDTA, 0.5 mM EGTA, 6% glycerol, 35 ng/ul poly-dIdC, 1% milk, 1 h, room temperature; Ap Aiptasia and Nv Nematostella (sea anemones) / Co Capsaspora / Aq Amphimedon (sponge) / Dm Drosophila / Hu human; RHD is the Rel homology domain; high values mean tight binding
Holding throughout (conditions): dsDNA, one strand shown

In one assay the target is T1, GST-Ap-NF-kB RHD (Exaiptasia pallida (Aiptasia), UniProt A0A913YAJ5 2-422).
T1 sequence: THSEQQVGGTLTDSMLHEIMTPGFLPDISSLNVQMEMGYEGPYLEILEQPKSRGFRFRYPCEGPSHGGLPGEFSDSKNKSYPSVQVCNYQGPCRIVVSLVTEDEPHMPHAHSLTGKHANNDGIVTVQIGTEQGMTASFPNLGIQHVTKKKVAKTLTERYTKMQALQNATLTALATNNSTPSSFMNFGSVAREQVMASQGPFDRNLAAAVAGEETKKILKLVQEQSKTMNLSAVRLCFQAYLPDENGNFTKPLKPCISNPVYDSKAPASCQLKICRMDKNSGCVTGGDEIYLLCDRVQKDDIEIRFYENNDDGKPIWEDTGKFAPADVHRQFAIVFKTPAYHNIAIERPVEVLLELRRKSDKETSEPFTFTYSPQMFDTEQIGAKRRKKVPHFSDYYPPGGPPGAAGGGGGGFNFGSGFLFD

For assay [1], the target named is T2, GST-Nv-NF-kB (Cys allele) (Nematostella vectensis, UniProt E5G601 2-411).
T2 sequence: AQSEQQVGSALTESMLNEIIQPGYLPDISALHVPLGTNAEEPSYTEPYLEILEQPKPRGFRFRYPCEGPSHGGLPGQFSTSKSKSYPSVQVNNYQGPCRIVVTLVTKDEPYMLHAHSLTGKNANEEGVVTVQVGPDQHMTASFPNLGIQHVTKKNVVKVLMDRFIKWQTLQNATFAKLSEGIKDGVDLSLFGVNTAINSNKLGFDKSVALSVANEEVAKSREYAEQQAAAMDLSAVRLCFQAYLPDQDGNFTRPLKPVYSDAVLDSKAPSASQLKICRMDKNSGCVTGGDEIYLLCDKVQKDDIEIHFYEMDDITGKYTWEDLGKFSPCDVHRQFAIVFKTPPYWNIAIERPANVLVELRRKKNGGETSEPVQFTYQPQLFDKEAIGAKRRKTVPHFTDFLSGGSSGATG

In the next assay the target is T3, GST-Co-NF-kB (Capsaspora owczarzaki, UniProt F1ARL5 200-546).
T3 sequence: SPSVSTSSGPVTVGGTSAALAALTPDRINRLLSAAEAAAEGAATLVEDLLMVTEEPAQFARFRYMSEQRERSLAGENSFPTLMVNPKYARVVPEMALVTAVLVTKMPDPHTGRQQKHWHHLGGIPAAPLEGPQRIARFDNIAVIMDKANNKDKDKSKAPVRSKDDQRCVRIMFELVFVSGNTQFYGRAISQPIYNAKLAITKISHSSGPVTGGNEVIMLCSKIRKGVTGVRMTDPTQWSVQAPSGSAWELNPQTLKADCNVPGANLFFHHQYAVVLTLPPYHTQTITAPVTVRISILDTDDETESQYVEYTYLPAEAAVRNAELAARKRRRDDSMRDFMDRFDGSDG

The target in the next assay is T4, GST-Dm-Relish (Drosophila melanogaster, UniProt Q94527 99-473).
T4 sequence: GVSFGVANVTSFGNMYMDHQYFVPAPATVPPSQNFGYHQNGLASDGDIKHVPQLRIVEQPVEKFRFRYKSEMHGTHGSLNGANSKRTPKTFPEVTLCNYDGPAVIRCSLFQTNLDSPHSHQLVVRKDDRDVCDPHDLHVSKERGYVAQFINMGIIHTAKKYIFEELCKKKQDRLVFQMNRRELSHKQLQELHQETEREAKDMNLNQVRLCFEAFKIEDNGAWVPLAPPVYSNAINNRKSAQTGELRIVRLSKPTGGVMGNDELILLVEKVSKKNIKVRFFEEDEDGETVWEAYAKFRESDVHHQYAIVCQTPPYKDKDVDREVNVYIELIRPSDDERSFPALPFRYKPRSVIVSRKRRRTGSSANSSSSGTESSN

The next assay addresses T5, GST-Aq-NF-kB (Amphimedon queenslandica, UniProt A9Y5G7 2-389).
T5 sequence: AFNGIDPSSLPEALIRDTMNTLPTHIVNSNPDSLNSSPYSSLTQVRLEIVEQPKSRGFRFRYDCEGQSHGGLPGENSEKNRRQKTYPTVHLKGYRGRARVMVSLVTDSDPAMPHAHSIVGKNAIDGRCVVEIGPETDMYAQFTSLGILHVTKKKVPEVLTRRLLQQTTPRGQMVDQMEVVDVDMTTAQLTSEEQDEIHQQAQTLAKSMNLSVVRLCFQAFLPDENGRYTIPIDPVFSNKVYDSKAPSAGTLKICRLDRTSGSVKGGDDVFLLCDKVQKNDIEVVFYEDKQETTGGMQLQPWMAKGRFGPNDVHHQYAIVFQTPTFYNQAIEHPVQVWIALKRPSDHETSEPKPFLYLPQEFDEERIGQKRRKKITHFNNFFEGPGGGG

On to “CCGATTAACATCAGGGAATACCATGATGTTAATCGGGTCTTGATTCGCTTGACGCTGCTG”, for which the binding signal with GST-Ap-NF-kB RHD was determined as 3.14 z-score; in assay [1], 2.92 z-score; with GST-Co-NF-kB it was 2.08 z-score; in the assay with GST-Dm-Relish, 6.8 z-score; with GST-Aq-NF-kB it was 4.48 z-score.

Turning to “CCGATTAACATCAGATTCTCCCCTGATGTTAATCGGGTCTTGATTCGCTTGACGCTGCTG”, the binding signal in the assay with GST-Ap-NF-kB RHD stood at 5.2 z-score; in assay [1], 5.25 z-score; with GST-Co-NF-kB, 6.76 z-score; with GST-Dm-Relish it was 1.92 z-score; in the assay with GST-Aq-NF-kB, 4.43 z-score.

For the sequence “CCGATTAACATCAGGGAATCTCATGATGTTAATCGGGTCTTGATTCGCTTGACGCTGCTG”, the binding signal in the assay with GST-Ap-NF-kB RHD worked out at 2.33 z-score; in assay [1], 3.41 z-score; with GST-Co-NF-kB, 1.96 z-score; with GST-Dm-Relish, 1.4 z-score; with GST-Aq-NF-kB, 3.46 z-score.

As to “CCGATTAACATCAGGGCAGCCCCTGATGTTAATCGGGTCTTGATTCGCTTGACGCTGCTG”, the binding signal with GST-Ap-NF-kB RHD was found to be 4.41 z-score; in assay [1], 4.88 z-score; in the assay with GST-Co-NF-kB it was 1.25 z-score; with GST-Dm-Relish, 4.16 z-score; in the assay with GST-Aq-NF-kB it was 7.43 z-score.

For the sequence “CCGATTAACATCAGAGTCCCCCCTGATGTTAATCGGGTCTTGATTCGCTTGACGCTGCTG”, the binding signal was found to be 5.97 z-score with GST-Ap-NF-kB RHD; 5.02 z-score in assay [1]; 7.33 z-score with GST-Co-NF-kB; 5.14 z-score with GST-Dm-Relish; 4.89 z-score in the assay with GST-Aq-NF-kB.

As for “CCGATTAACATCAGACAATTCCCTGATGTTAATCGGGTCTTGATTCGCTTGACGCTGCTG”, the binding signal in the assay with GST-Ap-NF-kB RHD was 3.02 z-score; in assay [1], 5 z-score; in the assay with GST-Co-NF-kB it was 2.28 z-score; with GST-Dm-Relish it was 1.37 z-score; with GST-Aq-NF-kB, 4.77 z-score.

On to “CCGATTAACATCAAAGGTCCCCCTGATGTTAATCGGGTCTTGATTCGCTTGACGCTGCTG”, for which the binding signal was determined as 6.07 z-score with GST-Ap-NF-kB RHD; 4.14 z-score in assay [1]; 4.7 z-score in the assay with GST-Co-NF-kB; 4.42 z-score with GST-Dm-Relish; 4.58 z-score with GST-Aq-NF-kB.

For “CCGATTAACATCAGGATATTCCCTGATGTTAATCGGGTCTTGATTCGCTTGACGCTGCTG”, the binding signal is 4.67 z-score with GST-Ap-NF-kB RHD; 5.16 z-score in assay [1]; 3.51 z-score in the assay with GST-Co-NF-kB; 3.37 z-score with GST-Dm-Relish; 6.63 z-score in the assay with GST-Aq-NF-kB.

Take “CCGATTAACATCAAAATTCCCATTGATGTTAATCGGGTCTTGATTCGCTTGACGCTGCTG”: the binding signal in the assay with GST-Ap-NF-kB RHD came to 3.68 z-score; in assay [1], 6.03 z-score; in the assay with GST-Co-NF-kB, 3.56 z-score; with GST-Dm-Relish it was 6.03 z-score; with GST-Aq-NF-kB it was 4.99 z-score.

Turning to “CCGATTAACATCAAAAATCACCCTGATGTTAATCGGGTCTTGATTCGCTTGACGCTGCTG”, the binding signal with GST-Ap-NF-kB RHD worked out at 2.67 z-score; in assay [1] it was 2.98 z-score; in the assay with GST-Co-NF-kB it was 2.5 z-score; with GST-Dm-Relish it was 7.81 z-score; in the assay with GST-Aq-NF-kB, 3.84 z-score.

Regarding “CCGATTAACATCAATGTCCCCCCTGATGTTAATCGGGTCTTGATTCGCTTGACGCTGCTG”, the binding signal with GST-Ap-NF-kB RHD is 5.26 z-score; in assay [1], 4.79 z-score; with GST-Co-NF-kB, 8.35 z-score; in the assay with GST-Dm-Relish, 3.82 z-score; in the assay with GST-Aq-NF-kB, 4.85 z-score.

On to “CCGATTAACATCAGACCTCCCCCTGATGTTAATCGGGTCTTGATTCGCTTGACGCTGCTG”, for which the binding signal with GST-Ap-NF-kB RHD was 6.03 z-score; in assay [1], 3.94 z-score; with GST-Co-NF-kB, 5.48 z-score; with GST-Dm-Relish it was 2.4 z-score; with GST-Aq-NF-kB, 4.44 z-score.
